# Source: PubChem BioAssay
# TPT1 inhibitor: Candida albicans TPT1 enzyme inhibitors, primary screen, biochemical, fluorescence polarization; tRNA 2'-phosphotransferase TPT1 (Candida albicans SC5314); recombinant caTPT1, FP RNA substrate dephosphorylation; inhibition, % at 5 µM; 0.81% of 300,000 active;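 active = inhibition above the mean of all tested compounds plus 3 SD, set per screening campaign, cut at about 24% in these data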;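 also: plate controls were DMSO alone for no effect and ferristatin control at 100 nM for full effect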
# GRIN3A LBD mod: binders of NR3A ligand-binding domain, primary screen, biophysical, differential scanning fluorimetry, uHTS | AID 1259313, 2017 | Glutamate receptor ionotropic, NMDA 3A (GRIN3A) ligand-binding domain | 2.5% of 340,000 active | Tm shift relative to glycine control, % at 25 µM | NR3A LBD differential scanning fluorimetry, Tm shift; 0% = protein alone, 100% = glycine-bound protein;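 active = melting temperature shift of at least 10% of the positive control shift, at one fixed dose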
# ZTA DNA inh: counter-screen for EBNA-1 inhibitors: inhibitors of Epstein-Barr virus ZTA | 0.15% of 320,000 active | P03206 | AID 2234 | inhibition, % at 11 µM | ZTA-DNA binding, fluorescence polarization; in the data active = inhibition above about 33%
# Rpn11 inh: Rpn11 (PSMD14) deubiquitinase inhibitors, primary screen, biochemical, fluorescence polarization, uHTS; AID 588493, 2011; 26S proteasome non-ATPase regulatory subunit 14 (Homo sapiens), O00487; human 26S proteasome, Ub4-pepOG fluorescence polarization; 20S core pre-blocked with epoxomicin; inhibition, % at 20 µM; 0.59% of 360,000 active;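 active = inhibition at 20 µM, scaled to each plate's controls, above about 33%, limit read from the data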
# EBNA-1 inh: EBNA-1 DNA-binding inhibitors, primary screen, biochemical, fluorescence polarization | inhibition, % at 14.8 µM | 0.34% of 300,000 active; in the data active = inhibition above about 28%
# dFosB activator: activators of delta FosB homodimer, primary screen, biochemical, fluorescence polarization, TAMRA-CDK5 oligo, single point; Protein FosB (Mus musculus), P13346; purified delta FosB; percent of positive-control signal above neutral wells; activation, % at 25 µM; 0.99% of 340,000 active; AID 493131, 2011;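 active = mean activation above about 17%, with every replicate also reaching it, limit read from the data, passing the limit was not always enough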
# Target sequence (P13346 whole entry, looked up): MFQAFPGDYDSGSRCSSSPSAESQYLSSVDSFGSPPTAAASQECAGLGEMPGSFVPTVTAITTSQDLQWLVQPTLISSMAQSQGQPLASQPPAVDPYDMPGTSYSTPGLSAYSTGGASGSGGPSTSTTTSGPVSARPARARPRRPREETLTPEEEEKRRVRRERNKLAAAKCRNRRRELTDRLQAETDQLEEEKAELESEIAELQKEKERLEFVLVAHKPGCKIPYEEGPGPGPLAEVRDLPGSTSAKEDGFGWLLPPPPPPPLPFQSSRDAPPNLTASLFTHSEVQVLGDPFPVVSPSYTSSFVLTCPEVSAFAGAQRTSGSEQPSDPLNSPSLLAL
# Active calls of the source: *; x = no result given. Compounds with a hit are over-represented: about 4.5% of the library has one in this group of screens.
SMILES,TPT1 inhibitor,GRIN3A LBD mod,ZTA DNA inh,Rpn11 inh,EBNA-1 inh,dFosB activator
CCOc1cc(/C=N/N=C(N)N)ccc1OCc1ccc(Cl)cc1,2.2,-6.3,9.4,-0.8,-4.4,56.3*
CSc1ncc(C(=O)Nc2ccc(Br)cn2)c(C)n1,x,-0.7,x,0.6,x,-12.3
COc1ccc(Cc2nc3ccc(C(=O)NCc4cccc(C)n4)cc3o2)cc1OC,x,x,x,-5.2,x,x
O=C(O)c1cc2ccc3cccc4ccc(c1)c2c34,-1.4,4.4,2.2,-5.1,0.9,-0.6
O=S(=O)(N/N=C/c1c(F)cccc1Cl)c1ccccc1,-2.4,10.2*,-4.1,-1.4,5.6,5.2
O=C(CN1c2ccccc2Sc2ccccc21)N/N=C/c1ccc(Cl)cc1,1.3,11.1*,-2.9,1.3,-1.1,-5.0
CSC(=S)NN=C(C)c1cccc(C)n1,x,15.4*,x,19.0,x,-0.5
COc1ccccc1Nc1nc(-c2cccc([N+](=O)[O-])c2)cs1,-3.1,32.5*,21.2,-1.4,5.3,-0.1
CC(=O)NN1C(=O)/C(=C\c2ccccc2)SC1=S,2.4,2.1,-6.3,0.5,-6.5,-3.4
COc1cccc(-c2csc(N3CCN(C(=S)Nc4ccc(Cl)cc4)CC3)n2)c1,1.7,10.2*,0.2,21.2,-11.4,-3.5
O=C(NC(c1ccccc1)c1c(O)ccc2ccccc12)c1ccccc1Cl (stereo unspecified),0.7,10.5*,-8.1,1.6,1.1,-4.1
C[C@H](CO)N1C[C@H](C)[C@@H](CN(C)C(=O)Nc2ccccc2)Oc2ccc(NC(=O)Nc3ccc(C(F)(F)F)cc3)cc2C1=O,x,11.4*,x,9.3,x,-1.1
COc1cc(N=Nc2ccccc2C(=O)O)ccc1O,-3.6,-8.2,-6.8,0.0,-9.6,-11.5
Cc1ccsc1C(=O)Nc1ccc(C(=O)O)cc1,-2.1,-0.2,-11.9,-4.5,0.4,6.8
ClCCN1C2=NCCCN2c2ccccc21,-0.4,0.3,9.3,0.6,10.0,0.8
CN1CCC(N(C)C(=S)Nc2ccc(F)cc2)CC1,-0.3,1.4,4.7,2.6,9.9,2.5
Nc1ccn(CCCNCC(c2ccccc2)c2ccccc2)c(=O)n1,x,x,x,-8.0,x,x
S=C(NN=C(C1CC1)C1CC1)Nc1ccccc1,-1.3,11.2*,-1.0,-4.0,8.7,-0.4
COc1ccc(Cl)cc1NC(=O)CSc1nnc(C)c(=O)n1N,-4.2,12.6*,2.3,1.4,-1.1,-4.9
CC1(C)Cc2c(sc3nc(C4CC4)n(N)c(=O)c23)CO1,3.3,1.2,6.1,9.0,8.5,1.8
COc1ccc(NC(=O)CSC2=C(C#N)C(c3ccco3)C(C(=O)Nc3nc4ccccc4s3)=C(C)N2)cc1 (stereo unspecified),5.5,7.8,-0.7,33.1,6.0,1.2
CSc1ccc(S(=O)(=O)Nc2ccc(S(=O)(=O)Nc3ccc(C)cc3)cc2)cc1,2.0,24.7*,-6.2,-0.7,-3.4,-7.0
CC(=O)c1ccc(NC(=O)CN2C(=O)/C(=C/C=C/c3ccccc3)SC2=S)cc1,14.1,9.3,-5.8,x,-15.0,-2.4
CC1CN=C(c2cccn2Cc2ccc(F)cc2Cl)O1 (stereo unspecified),-5.5,11.7*,3.6,2.2,8.0,-5.5
COC(=O)c1ccc2cc(C)cc(C)c2n1,x,x,x,-2.9,x,x
COc1ccc(NC(=O)N2CCCC(CCC(=O)N(C)CCc3ccccn3)C2)cc1 (stereo unspecified),-1.4,1.4,0.8,0.1,-4.8,-10.2
Cc1ccc(C(=O)N/N=C/c2ccc(-c3cccc(Cl)c3)o2)cn1,1.4,0.0,-6.0,4.6,-8.5,-8.5
